# Inconclusive results are not listed. A call without a number means that no potency is given here. Unmarked numbers belong to inactive results. Activity calls are given as the source filed them. The call rests on the fitted dose curve; in most records, active means well fitted inhibition curve with a large enough effect; inconclusive means small, poorly fitted or top-dose-only effect; inactive means no such curve, though single readings can be large or run the other way.
# Experiments:
# [1] = system: Zika virus NS2B-NS3 protease (unlinked complex); assay: Primary screen GU Rhodamine qHTS for Zika virus inhibitors: Unlinked NS2B-NS3 protease assay (AID 1347159); further: nearly all actives have a fitted effect of over 60% in size
# Procedure, shortened: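 Percent inhibition derives from the 15-min fluorescence change (ex 480, em 540 nm), normalized to no-enzyme and no-inhibitor wells. Reactions contained 25 nM NS2B-NS3 complex and 1.5 microM substrate in 10 mM Tris-HCl pH 8.0.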
# [2] = system: Zika virus NS2B-NS3 protease (linked construct); assay: Primary screen NINDS Rhodamine qHTS for Zika virus inhibitors (AID 1347160); further: nearly all actives have a fitted effect of over 55% in size
# Procedure, shortened: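 In 10 mM Tris-HCl pH 8.0 containing 0.01% Tween 20, linked NS2B-NS3 protease (25 nM final) is exposed to test compounds for 15 min. Cleavage of 1.5 microM Rhodamine110 substrate is tracked by fluorescence over 15 min.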
smiles,measurement,setting,value
CC(=O)OC12C(O)C(C)C3(O)C4C=C(C)C(=O)C4CC(CO)=CC3C1C2(C)C (configuration not stated),Potency,[1],inactive
same,Potency,[2],inactive
C/C=C(\C)C(=O)O[C@H]1[C@H](OC(C)=O)[C@]2(CO)[C@H](O)[C@H](O)[C@]3(C)C(=CCC4[C@@]5(C)CC[C@H](O[C@@H]6O[C@H](C(=O)O)[C@@H](O)[C@H](O[C@@H]7OC[C@H](O)[C@H](O[C@@H]8OC[C@H](O)[C@H](O)[C@H]8O)[C@H]7O)[C@H]6O[C@@H]6O[C@H](CO)[C@@H](O)[C@H](O)[C@H]6O)C(C)(C)C5CC[C@]43C)[C@@H]2CC1(C)C (some centres not stated),"activity change, negative = inhibition",[1],-9.49% [at 19.1 µM]
same,"activity change, negative = inhibition",[2],4.93% [at 10.7 µM]
C[C@@]12C[C@@H](c3ccoc3)OC(=O)C1CC[C@]1(C)[C@H]2[C@H]2C=C[C@]1(O)C(=O)O2 (some centres not stated),Potency,[1],inactive
same,Potency,[2],inactive
CCN1C[C@]2(OC(=O)c3ccccc3NC(C)=O)CC[C@H](OC)[C@@]34[C@@H]2C[C@@H]([C@@H]13)[C@@]1(O)C[C@H](OC)[C@H]2C[C@@H]4[C@]1(O)[C@H]2OC,Potency,[1],inactive
same,Potency,[2],inactive
OCCCCC#Cc1cncc(OC[C@@H]2CCN2)c1,Potency,[1],inactive
same,Potency,[2],inactive
C1=C2CCCN[C@H]2[C@@H]2C[C@H]1[C@H]1CCCCN1C2,Potency,[1],inactive
same,Potency,[2],inactive
CN1CCCC1CCOC(c1cc2nccc(C(=O)O)c2[nH]1)c1ccccc1Cl (configuration not stated),Potency,[1],inactive
same,Potency,[2],inactive
CN[C@H]1[C@H](O)[C@H](O[C@@H]2[C@@H](O)[C@H](O[C@H]3O[C@H]([C@H](C)O)[C@@H](O)[C@H](O)[C@H]3N)[C@@H](N)C[C@H]2N)OC[C@@]1(C)O,Potency,[1],inactive
same,Potency,[2],inactive
C[C@]12CC[C@@H](O)C[C@H]1CC[C@@H]1[C@@H]2CC[C@]2(C)C(=O)CC[C@@H]12,Potency,[1],inactive
same,Potency,[2],inactive
CN(C(=O)Cc1ccccc1)C(CN1CCCC1)c1ccccc1 (configuration not stated),Potency,[1],inactive
same,Potency,[2],inactive
C[C@H](NC(=O)Cc1cc(F)cc(F)c1)C(=O)N[C@@H]1N=C(c2ccccc2)c2ccccc2N(C)C1=O,Potency,[1],inactive
same,Potency,[2],inactive
Cn1ncnc1COc1nn2c(-c3c(F)cccc3F)nnc2cc1C1CCC1,Potency,[1],inactive
same,Potency,[2],inactive
C[C@H]1O[C@@H](O[C@H]2C[C@@H](O)[C@]3(CO)C4C(CC[C@]3(O)C2)[C@@]2(O)CC[C@H](C3=CC(=O)OC3)[C@@]2(C)C[C@H]4O)[C@@H](O)[C@@H](O)[C@H]1O (some centres not stated),Potency,[1],inactive
same,Potency,[2],inactive
C[C@@](O)(COc1ccc(C#N)cc1)C(=O)Nc1ccc(C#N)c(C(F)(F)F)c1,Potency,[1],inactive
same,Potency,[2],inactive
CCCN1CCO[C@H]2c3cc(O)ccc3OC[C@@H]21,Potency,[1],inactive
same,Potency,[2],inactive
CN1[C@@H]2CC[C@H]1CC(OC(=O)C1C=Nc3ccccc31)C2 (some centres not stated),Potency,[1],inactive
same,Potency,[2],inactive
C/C=C(\C)C(=O)OC1CC2C(CC=C3CC(OC4CC(OC)C(OC5CC(OC)C(OC6OC(C)C(OC7OC(CO)C(O)C(O)C7O)C(OC)C6O)C(C)O5)C(C)O4)CCC32C)C2(O)CCC(C(C)=O)C12C (configuration not stated),Potency,[2],inactive
CC(C)=C1CC[C@]23CO[C@H](C2)[C@@](O)(C(=O)O)CCC13 (some centres not stated),Potency,[1],inactive
same,Potency,[2],inactive
C[C@H]1C(=O)O[C@H]2[C@H](O)[C@]34C5OC(=O)[C@]3(O[C@@H]3OC(=O)[C@H](O)C34[C@H](C(C)(C)C)[C@H]5O)C12O (some centres not stated),Potency,[1],inactive
same,Potency,[2],inactive
Oc1ccc2c3c1O[C@H]1[C@H](N(CCCl)CCCl)CC[C@@]4(O)[C@@H](C2)N(CC2CC2)CC[C@]314,"activity change, negative = inhibition",[1],-3.74% [at 19.1 µM]
same,outcome,[2],inactive [at 10.7 µM]
Clc1ccc(N2C[C@H]3CC[C@@H](C2)N3)nn1,Potency,[1],inactive
same,Potency,[2],inactive
CCOc1ccccc1-n1c(C(C)N2CCN(C(=O)COc3ccc(Cl)cc3)CC2)nc2ccccc2c1=O (configuration not stated),Potency,[1],inactive
same,Potency,[2],inactive
N#CC(OC1OC(COC2OC(CO)C(O)C(O)C2O)C(O)C(O)C1O)c1ccccc1 (configuration not stated),Potency,[1],inactive
same,Potency,[2],inactive
CC1=C2C[C@H]3[C@@H](CC=C4C[C@@H](O)CC[C@@]43C)[C@@H]2CC[C@]12O[C@@H]1C[C@H](C)CN[C@H]1[C@H]2C,Potency,[1],inactive
same,Potency,[2],inactive
COC1C(O)C(C)OC(OC2C(CO)O[C@@H](O[C@@H]3CC4CCC5C(CC[C@]6(C)[C@@H](C7=CC(=O)OC7)CC[C@]56O)[C@@]4(C)[C@H](O)C3)C(O)C2O)C1O (some centres not stated),Potency,[1],inactive
same,Potency,[2],inactive
CCc1c(C(=O)C(N)=O)c2c(OCC(=O)OC)cccc2n1Cc1ccccc1,Potency,[1],inactive
same,Potency,[2],inactive
Cc1cccc(NC(=O)N[C@@H]2N=C(c3ccccc3)c3ccccc3N(C)C2=O)c1,Potency,[1],inactive
same,Potency,[2],inactive
COC(=O)C1(C)CCC(O)C2(C)c3c(O)cc(C(C)C)cc3C(O)C(OC(C)=O)C12 (configuration not stated),Potency,[1],inactive
same,Potency,[2],inactive
COC1=CC(=O)O[C@@H](/C=C/c2ccccc2)C1,Potency,[1],inactive
same,Potency,[2],inactive
CN1C(=O)N(c2ccc(C#N)c(C(F)(F)F)c2)C(=O)[C@]1(CO)c1ccccc1,Potency,[1],inactive
same,Potency,[2],inactive
CN1C(=O)c2ccccc2NC(=O)C1Cc1ccccc1 (configuration not stated),Potency,[2],inactive
COc1ccccc1CN[C@H]1C2CCN(CC2)[C@H]1C(c1ccccc1)c1ccccc1,Potency,[2],inactive
CC(=O)O[C@H]1C[C@@H](OC(C)=O)C(C)(C)C2C[C@@H](O)[C@]3(C)C(CC[C@@]4(C)[C@H](C5=CC(=O)OC5O)C[C@H]5O[C@]543)[C@]21C (some centres not stated),Potency,[2],inactive
O=C(O)c1ccnc2cc(C(OCCN3CCCCC3)c3ccccc3Cl)[nH]c12 (configuration not stated),Potency,[2],inactive
COC1C(O)C(OC2CCC3(C=O)C(CCC4C3CCC3(C)C(C5=CC(=O)OC5)CCC43O)C2)OC(C)C1OC1OC(CO)C(O)C(O)C1O (configuration not stated),Potency,[2],inactive
COC1CC(=O)C23C(=O)NC(CC(C)C)C2C(C)=C(C)C(OO)C3/C=C(\C)CCC(O)C1O (configuration not stated),Potency,[2],inactive
CC(C)(O)[C@H]1O[C@H]2CC[C@@]3(C)[C@@](O)(CC[C@H]4Cc5c([nH]c6ccccc56)[C@@]43C)C2=CC1=O,Potency,[2],inactive
CCC1NC(=O)C2C(Cl)C(Cl)CN2C(=O)C(C(C)O)NC(=O)CC(c2ccccc2)NC(=O)C(CO)NC1=O (configuration not stated),Potency,[2],inactive
C[C@@H]1C(=O)O[C@H]2[C@H](O)[C@@]34[C@@H]5OC(=O)[C@@]3(O[C@@H]3OC(=O)[C@@H](O)[C@@]34[C@H](C(C)(C)C)[C@H]5O)[C@@]12O,Potency,[2],inactive
C=C[C@H]1CN2CC[C@H]1C[C@@H]2[C@@H](O)c1ccnc2ccccc12,Potency,[2],inactive
COc1cc(CCNCc2ccccc2O)c(OC)cc1C#N,Potency,[2],inactive
CC(=O)OC1CC(O)C(C)(C)C2CC(OC(C)=O)C3(C)C(CCC4(C)C(c5ccoc5)C(=O)C5OC543)C12C (configuration not stated),Potency,[2],inactive
COc1cc(C)[nH]c(=O)c1CNC(=O)c1c(C)n([C@H](C)C2CCOCC2)c2ccccc12,Potency,[2],inactive
Cc1c(Cl)cccc1S(=O)(=O)Nc1nc(CC(=O)N2CCN(C)CC2)cs1,Potency,[2],inactive
CCCCCCn1c(=O)c(C(=O)Nc2ccc(C(=O)OCCC)cc2)c(O)c2ccccc21,outcome,[2],inactive [at 10.7 µM]
CN1CCC[C@@H]1Cc1c[nH]c2ccc(Nc3ncccc3[N+](=O)[O-])cc12,Potency,[2],inactive
CC(C)C1(OO)C=C2C(=O)CC3C(C)(C(=O)O)CCCC3(C)C2CC1 (configuration not stated),Potency,[2],inactive
O=C1C[C@@H]2OCC=C3CN4CC[C@]56c7ccccc7N1[C@H]5[C@H]2[C@H]3C[C@H]46,Potency,[2],inactive
CC12CCC3C(CCC4(O)CC(O)CCC34C=O)C1(O)CCC2C1=CC(=O)OC1 (configuration not stated),Potency,[2],inactive
CC[C@H]1CN2CC[C@H]1C[C@@H]2[C@@H](O)c1ccnc2ccc(OC)cc12,Potency,[2],inactive
CO[C@@H]1[C@H](O)[C@@H](O[C@@H]2C[C@H]3CC[C@@H]4C(CC[C@]5(C)[C@@H](C6=CC(=O)OC6)CC[C@]45O)[C@@]3(C)[C@H](O)C2)O[C@H](C)[C@@H]1O[C@@H]1O[C@H](CO)[C@@H](O)[C@H](O)[C@H]1O (some centres not stated),Potency,[2],inactive
CN1C(=O)c2ccccc2NC(=O)[C@]12O[C@@H]2c1ccccc1,Potency,[2],inactive
C=C(CO)C(=O)O[C@H]1C/C(C)=C/CC/C(CO)=C/[C@H]2OC(=O)C(=C)[C@H]12,Potency,[2],inactive
COC1CC(OC2CCC3(C=O)C(CCC4C3CCC3(C)C(C5=CC(=O)OC5)CCC43O)C2)OC(C)C1OC1OC(CO)C(O)C(O)C1O (configuration not stated),Potency,[2],inactive
Cc1cn(C[C@H](N)C(=O)O)c(=O)n(Cc2cc(-c3ccccc3)sc2C(=O)O)c1=O,Potency,[2],inactive
C/C=C(\C)C(=O)OC1CC2C(C)(C)OC(=O)CC(OC(C)=O)C2(C)C2CC(OC(=O)C(C)C)C3(C)C(c4ccoc4)CC4OC43C12C (configuration not stated),Potency,[2],inactive
CCN1C[C@]2(COC)[C@H](O)C[C@H](OC)[C@]34[C@@H]5C[C@]6(O)[C@H](OC(=O)c7ccccc7)[C@@H]5[C@@](O)([C@H]([C@H](OC)[C@H]23)[C@@H]14)[C@@H](O)[C@@H]6OC,Potency,[2],inactive
CC(=O)OC1CC(O)C2(C)C(CC(OC(C)=O)C3(C)C2CCC2(C)C(c4ccoc4)C(=O)C4OC423)C1(C)C (configuration not stated),Potency,[2],inactive
COC(=O)N1CCN(C(=O)Cc2ccc(Cl)c(Cl)c2)[C@@H](CN2CCCC2)C1,Potency,[2],inactive
C[C@]12CC[C@H]3[C@@H]([C@H](O)CC4=CC(=O)CC[C@@]43C)[C@@H]1CC[C@@H]2O,Potency,[2],inactive
COC1CC(OC2CCC3(C)C(=CCC4C3CCC3(C)C(C(C)OC5OC(COC6OC(CO)C(O)C(O)C6O)C(O)C(O)C5O)CCC43O)C2)OC(C)C1OC1OC(C)C(O)C(OC)C1O (configuration not stated),Potency,[2],inactive
COC1CC(O[C@H]2CC[C@@]3(C)C(=CCC4C3C(O)[C@@H](O)[C@]3(C)[C@@H](C(C)=O)CC[C@]43O)C2)OC(C)C1OC1CC(OC)C(OC2OC(C)C(O)C(O)C2O)C(C)O1 (some centres not stated),Potency,[2],inactive
N#C[C@@H](O[C@@H]1O[C@H](CO[C@@H]2O[C@H](CO)[C@@H](O)[C@H](O)[C@H]2O)[C@@H](O)[C@H](O)[C@H]1O)c1ccccc1,Potency,[2],inactive
